Bioassay records deposited in PubChem by Broad Institute.
An excerpt weighted towards active compounds, which were near 8.1% of everything screened.
MITF inhib: inhibitors of MITF. inhibition, % (concentration not given with the values). TRPM1 promoter luciferase, luminescence, 24 h. 37,000 compounds, 0.28% hits. AID 2240; in the data active = inhibition above about 85%; inconclusive = no clear call, values can overlap the other calls; inactive = below about 68%;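 note: human melanocyte line stably carrying TRPM1 promoter luciferase reporter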
Shh pathway inh: blocks Sonic Hedgehog signaling; Shh-LIGHT2 Gli-luciferase reporter, 30 h; inhibition, % (concentration not given with the values); 22,000 compounds, 2.1% hits;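 active = mean inhibition across valid replicates above about 65%, limit read from the data; inconclusive = mean under the limit, yet half or more replicates past it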;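 note: pathway switched on by Shh-conditioned medium diluted 1 in 25 in low serum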
NOMO-1 viab: STK33 inhibitor candidate reducing NOMO-1 cell viability. NOMO-1 AML viability, CellTiter-Glo luminescence, 72 h. inhibition, % (test concentration not listed). 37,000 compounds, 7.5% hits. AID 2330; in the data active = inhibition above about 80%; inconclusive = no clear call, values can overlap the other calls
PD-1 reversal: reversal of PD-1 mediated T-cell inhibition | primary human CD4 T cells, PD-L1 beads, CellTiter-Glo 96 h | activation, % (test concentration not listed) | 29,000 tested, under 10 active | AID 2316; call rule not given here;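 note: 0% = median vehicle wells and 100% = positive control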
The depositor's hits bear a star; ? = inconclusive; · = no result shown.

SMILES	MITF inhib	Shh pathway inh	NOMO-1 viab	PD-1 reversal
O=C(CCCCCN1C(=O)c2cccc3cccc(c23)C1=O)NO	71.2	90.6*	97.2*	-20.3
COc1ccc(OCC(O)Cn2nc(C)cc2C)cc1 (centres undefined)	2.1	-8.4	8.3	0.9
O=c1c2ccccc2nc(/C=C/c2cc(Br)ccc2O)n1CCCO	101.9*	·	107.9*	-7.0
COc1cc(C(=O)NC(C)C(=O)O)cc(OC)c1OC (centres undefined)	-8.7	·	25.9	·
Cc1cccc(-n2c(SCC(=O)Nc3ccc(Br)cc3F)nnc2-c2ccccc2)c1	45.7	·	?	-10.6
Oc1c(C(Nc2cccnc2)c2ccc(C(F)(F)F)cc2)ccc2cccnc12 (centres undefined)	66.9	·	109.0*	·
c1ccc(-c2nnc(-c3cccc4ccccc34)o2)cc1	51.1	-171.7	26.7	0.1
C[C@H]1CN([C@@H](C)CO)C(=O)Cc2cc(NC(=O)c3ccncc3)ccc2O[C@@H]1CN(C)Cc1ccc(C(=O)Nc2ccccc2N)cc1	-19.2	·	32.4	0.4
CCN(CC)CCC(=O)N1N=C(c2ccc(C)cc2)CC1c1ccc(OC)cc1 (centres undefined)	-0.9	-5.2	26.5	0.9
Cc1[nH]c2ccccc2c1/C=C/c1nc2ccccc2c(=O)n1CCCO	-1.2	·	4.0	-2.3
C[C@H]1CN([C@@H](C)CO)C(=O)c2cc(NC(=O)Nc3ccc4c(c3)OCO4)ccc2O[C@@H]1CN(C)Cc1ccc(-c2ccccc2)cc1	9.5	8.8	111.8*	0.2
C[C@H]1CN([C@@H](C)CO)C(=O)Cc2cc(NC(=O)Nc3ccc4c(c3)OCO4)ccc2O[C@@H]1CN(C)Cc1ccc(C(=O)Nc2ccccc2N)cc1	-41.1	·	-9.0	-0.2
COc1ccc(C(=O)COc2cccc(NC(=O)c3ccccc3C)c2)cc1	11.6	·	4.6	0.3
CC(Sc1ncnc2nc[nH]c12)c1ccccc1Cl (centres undefined)	10.3	-4.2	40.7	0.8
C[C@H]1CN([C@@H](C)CO)C(=O)Cc2cc(NC(=O)CCC(F)(F)F)ccc2O[C@H]1CN(C)S(=O)(=O)c1ccc(Cl)cc1	14.4	-48.7	108.9*	·
COc1ccc(CCNC(=S)n2cc(C)cn2)cc1OC	54.7	·	110.6*	-12.2
Cc1ccc2c(CC(=O)Nc3cccc([N+](=O)[O-])c3)coc2c1C	-41.6	·	17.0	-2.8
Cc1cc(C)c(NC(=O)CN(c2cc(Cl)cc(Cl)c2)S(C)(=O)=O)c(C)c1	-5.0	·	18.5	0.8
Cc1cc(C)c(C#N)c(SCCS(=O)(=O)c2nc3ccccc3s2)n1	37.7	·	128.2*	-13.3
Cc1nc(SC2CCCCN(C(=O)c3ccc(Cl)cc3)C2=O)c2c3c(sc2n1)CCCC3 (centres undefined)	-20.8	19.0	93.0*	0.1
N/C(CN1CCCCC1)=N\O	2.5	4.9	-1.6	-2.9
C[C@H]1CN([C@@H](C)CO)C(=O)c2cccc(NC(=O)c3cnccn3)c2O[C@@H]1CN(C)Cc1ccc(C(=O)Nc2ccccc2N)cc1	8.4	·	107.8*	-2.3
C[C@H](CO)N1C[C@H](C)[C@H](CN(C)S(=O)(=O)c2ccc(Cl)cc2)Oc2ccc(NC(=O)NC3CCCCC3)cc2CC1=O	26.4	-9.5	119.4*	·
CCc1cccc(C)c1NC(=O)CN(C)S(=O)(=O)c1ccc(Cl)cc1	9.2	·	-9.4	2.6
COC(=O)C1=C(C)NC(=O)CC1c1ccccc1C (centres undefined)	-15.6	14.8	-4.6	1.4
SMILES	MITF inhib	Shh pathway inh	NOMO-1 viab	PD-1 reversal
C[C@H](CO)N1C[C@H](C)[C@@H](CN(C)Cc2ccc(C(=O)O)cc2)Oc2c(NC(=O)Nc3cccc4ccccc34)cccc2C1=O	14.8	-21.2	11.4	0.7
COC(=O)COc1cccc(NC(=O)c2ccc(-c3ccccc3)cc2)c1	32.9	·	112.6*	-3.4
CSC1=C(C#N)C(=O)NC(c2ccc(Cl)cc2)S1 (centres undefined)	6.4	0.0	115.7*	-4.4
CCC(=O)Nc1nonc1-c1nc2ccccc2n1Cc1cc(OC)ccc1C	40.4	·	129.6*	-4.5
COc1ccc(NC(=O)Nc2ccc3c(c2)CC(=O)N([C@H](C)CO)C[C@@H](C)[C@@H](CN(C)S(=O)(=O)c2ccc(C)cc2)O3)cc1	12.4	·	14.4	-1.0
C[C@@H]1CCCCO[C@@H](CN(C)Cc2ccc3c(c2)OCO3)[C@@H](C)CN([C@H](C)CO)C(=O)c2cc(NC(=O)Nc3ccc(C(F)(F)F)cc3)ccc2O1	7.7	·	112.9*	-1.8
Cc1ccc(Oc2ncccc2NC(=O)CSc2ccccn2)c2c1CCC2	7.7	-20.6	22.8	0.9
C[C@H]1CN([C@@H](C)CO)C(=O)c2cccc(NC(=O)c3cnccn3)c2O[C@H]1CN(C)Cc1ccc(C(=O)Nc2ccccc2N)cc1	28.2	·	129.1*	-5.9
C[C@@H]1CN([C@@H](C)CO)C(=O)c2cccc(NC(=O)Nc3ccccc3)c2O[C@H]1CN(C)C(=O)Nc1ccc(C(F)(F)F)cc1	-0.1	30.7	43.8	-2.0
C[C@H](CO)N1C[C@H](C)[C@H](CN(C)Cc2ccc(C(=O)Nc3ccccc3N)cc2)Oc2ccc(NC(=O)Cc3ccccc3)cc2CC1=O	13.9	·	127.9*	-4.4
C[C@H]1CN([C@@H](C)CO)C(=O)c2cc(NC(=O)Nc3ccc(C(F)(F)F)cc3)ccc2O[C@H]1CN(C)Cc1ccncc1	35.5	42.6	102.2*	2.4
Cc1oc2cc(OC(C)C)ccc2c(=O)c1-c1ccc2c(c1)OCCO2	-21.0	-14.3	-11.6	-0.4
C1=Cc2nonc2C2C=C(c3ccccc3)N=C12 (centres undefined)	25.9	14.1	91.9*	-1.2
CC(=O)Nc1ccc(Nc2ncnc3c2cnn3Cc2ccc(Cl)cc2)cc1	5.2	·	-14.5	0.7
CC1(C)CC[C@]2(C(=O)O)CC[C@]3(C)C(=CCC4[C@@]5(C)CC[C@H](O[C@@H]6OC[C@H](O)[C@H](O)[C@H]6O)[C@@](C)(CO)C5CC[C@]43C)C2C1 (some centres undefined)	15.7	79.3*	119.9*	-8.3
COc1cccc(N2C(=O)CC(SCC(=O)Nc3ccc4ccccc4c3)C2=O)c1 (centres undefined)	-12.3	3.5	22.9	-3.9
CC1=CC(C)C2(COC(=O)Nc3ccccc3)COC(c3cccnc3)C1C2C (centres undefined)	53.0	91.9*	104.7*	-0.5
COc1ccc(CCn2cnc3oc(-c4ccccc4)c(-c4ccccc4)c3c2=N)cc1OC	11.1	-9.1	-2.7	-0.9
O=C(COc1ccc2ccccc2c1Br)Nc1ccccc1C(=O)NC1CCCCC1	21.6	·	-13.0	·
O=C1c2ccccc2C(=O)N1CC12CC3CC(CC(C3)C1)C2	4.8	·	98.4*	-3.8
C/C=C(\C)C(=O)O[C@H]1[C@H](OC(C)=O)[C@@]2(CO)C(CC1(C)C)C1=CCC3[C@@]4(C)CC[C@H](O[C@@H]5O[C@H](C(=O)O)[C@@H](O)[C@H](O[C@@H]6O[C@H](CO)[C@H](O)[C@H](O)[C@H]6O[C@@H]6O[C@@H](C)[C@H](O)[C@@H](O)[C@H]6O)[C@H]5O[C@@H]5O[C@H](CO)[C@@H](O)[C@H](O)[C@H]5O)C(C)(C)C4CC[C@@]3(C)[C@]1(C)C[C@H]2O (some centres undefined)	·	111.2*	·	·
COc1ccc(S(=O)(=O)Nc2ccc3c(c2)C(=O)N([C@H](C)CO)C[C@H](C)[C@H](CN(C)Cc2ccc(-c4ccccc4)cc2)O3)cc1	5.1	45.5	23.9	3.0
CC(=O)Oc1ccc2occ(C(=O)CCN(C)C)c2c1	-0.2	20.6	140.4*	-4.7
C[C@@H]1CN([C@H](C)CO)C(=O)c2cc(NC(=O)Nc3ccc(F)cc3)ccc2O[C@@H]1CN(C)Cc1ccc(Oc2ccccc2)cc1	13.8	?	124.1*	-2.0
C[C@@H]1CN([C@H](C)CO)C(=O)c2cc(NC(=O)Nc3ccc4c(c3)OCO4)ccc2O[C@H]1CN(C)Cc1ccc(Oc2ccccc2)cc1	-2.3	·	-2.3	2.6
